Parameters in all cases: species or system human, MV4-11 + K-562 + COLO205 + SK-N-BE2 + OVCAR-8
One test relates to CDK7. To be noted: read-out: apparent Kd, compound concentrations: 100 nM and 1000 nM (sheet 'Samples'), n = 1.
In another test the test system is CDKL5. To be noted: read-out: apparent Kd, n = 1.
The next test relates to DYRK1A. Conditions: read-out: apparent Kd, n = 1.
A further test has as its system ERCC2. To be noted: read-out: apparent Kd, compound concentrations: 100 nM and 1000 nM (sheet 'Samples'), n = 1.
In a further test the test system is MYLK3. Conditions: read-out: apparent Kd, compound concentrations: 100 nM and 1000 nM (sheet 'Samples'), n = 1.
A further test deals with PIP4K2C. Conditions: read-out: apparent Kd, compound concentrations: 100 nM and 1000 nM (sheet 'Samples'), n = 1.
The subject of a further test is PRKAG1. Conditions: read-out: apparent Kd, compound concentrations: 100 nM and 1000 nM (sheet 'Samples'), n = 1.
For the next test, the system named is PRKCD. Conditions: read-out: apparent Kd, n = 1.
In another test the test system is PRKCQ. To be noted: read-out: apparent Kd, n = 1.
In a further test the test system is PTK2B. To be noted: read-out: apparent Kd, compound concentrations: 100 nM and 1000 nM (sheet 'Samples'), n = 1.
A further test deals with FER. Conditions: read-out: apparent Kd, compound concentrations: 100 nM and 1000 nM (sheet 'Samples'), n = 1.
A further test deals with PLK4. Conditions: read-out: apparent Kd, compound concentrations: 100 nM and 1000 nM (sheet 'Samples'), n = 1.
A further test concerns STK10. Conditions: read-out: apparent Kd; compound concentrations: 100 nM and 1000 nM (sheet 'Samples'), CATDS: 6.2859781396148603E-2; n = 1.
A further test has as its system PRKD2. To be noted: read-out: apparent Kd, n = 1.
The test system of another test is RPS6KA6. To be noted: read-out: apparent Kd, n = 1.
The subject of the next test is MARK4. Conditions: read-out: apparent Kd, n = 1.
A further test relates to PRKD3. Conditions: read-out: apparent Kd, n = 1.
For another test, the system named is PTK2. Conditions: read-out: apparent Kd, compound concentrations: 100 nM and 1000 nM (sheet 'Samples'), n = 1.
In another test the test system is PRKAA1. Conditions: read-out: apparent Kd; compound concentrations: 100 nM and 1000 nM (sheet 'Samples'), CATDS: 2.1062710392343101E-2; n = 1.
The mark [1] stands for this setting: compound concentrations:100 nM and 1000 nM (sheet 'Samples').

Molecules are shown by their SMILES. Read-outs that look alike come from different tables or passages of the source.

Consider `Cl.Cl.NCC(NC(=O)c1cc(-c2ccnc3[nH]ccc23)cs1)c1ccccc1.NCC(NC(=O)c1cc(-c2ccnc3[nH]ccc23)cs1)c1ccccc1` (stereo not drawn) [GSK1229959A], for which the potency estimated from few doses was 349 nM with CDK7 (CATDS: 2.3944449367716902E-2); 33.2 nM in the test with CDKL5 (compound concentrations: 100 nM and 1000 nM (sheet 'Samples'), CATDS: 5.0422739373742101E-2); 1200 nM in the test with DYRK1A (compound concentrations: 100 nM and 1000 nM (sheet 'Samples'), CATDS: 1.8409243102770301E-2); 649 nM in the test on ERCC2 (CATDS: 2.07815599628208E-2); 382 nM with MYLK3 (CATDS: 2.3428006567825201E-2); 2230 nM in the test with PIP4K2C (CATDS: 1.6714878320236801E-2). Also, the potency estimated from few doses with PRKAG1 (CATDS: 1.9025331184012301E-2) was 1010 nM; in the test on PRKCD (compound concentrations: 100 nM and 1000 nM (sheet 'Samples'), CATDS: 2.3457230282112398E-2), 380 nM; in the test with PRKCQ (compound concentrations: 100 nM and 1000 nM (sheet 'Samples'), CATDS: 1.8945184174552199E-2) it was 1030 nM; in the test on PTK2B (CATDS: 1.9759894186564299E-2) it was 828 nM.
On to `Cl.Cn1cc(C2=C(c3c4n(c5ccccc35)CCNC4)C(=O)NC2=O)c2ccccc21` [RO0318365-001], for which the potency estimated from few doses was 734 nM in the test on CDK7 (CATDS: 7.1923944144695898E-2); 696 nM in the test on ERCC2 (CATDS: 7.4045119432564296E-2); 1060 nM in the test with FER (CATDS: 6.02044843999179E-2); 1100 nM in the test on PLK4 (CATDS: 5.91687426181325E-2); 1810 nM in the test with PRKCD (compound concentrations: 100 nM and 1000 nM (sheet 'Samples'), CATDS: 4.8671677826933601E-2); 607 nM in the test with PRKCQ (compound concentrations: 100 nM and 1000 nM (sheet 'Samples'), CATDS: 7.9846572084882106E-2). Further, the potency estimated from few doses in the test on PTK2B (CATDS: 6.7595952047570504E-2) was 828 nM.
For the compound `CCn1c(-c2nonc2N)nc2cncc(C(=O)N3CC[C@H](N)C3)c21.Cl` [SB-772077-B], the potency estimated from few doses in the test with DYRK1A (setting [1]) is 1520 nM; with PRKCD (setting [1]), 843 nM.
As for `NS(=O)(=O)c1ccc(N/N=C2\C(=O)Nc3ccc4ncccc4c32)cc1` [GW305178X], the potency estimated from few doses in the test with CDKL5 (compound concentrations: 100 nM and 1000 nM (sheet 'Samples'), CATDS: 5.21381649539812E-2) was 867 nM.
For `CNc1nccc(-c2ccc3c(N)n[nH]c3c2)n1` [GSK2206003A], the potency estimated from few doses with DYRK1A (compound concentrations: 100 nM and 1000 nM (sheet 'Samples'), CATDS: 5.2030559523690803E-2) was 1370 nM; in the test on MYLK3 (CATDS: 6.3436586084605395E-2), 601 nM; with STK10, 622 nM.
As for `COc1ccc(Nc2nccc(NCCNC(=O)Nc3cc(C)ccc3C)n2)cc1` [GSK1379899A], the potency estimated from few doses was 1270 nM in the test on ERCC2 (CATDS: 4.8239081355384503E-2); 821 nM in the test with FER (CATDS: 5.8591090270846503E-2); 1070 nM with PRKAG1 (CATDS: 5.18818459595803E-2); 1100 nM in the test on PRKD2 (compound concentrations: 100 nM and 1000 nM (sheet 'Samples'), CATDS: 5.1330821571124501E-2); 876 nM in the test with PTK2B (CATDS: 5.6831578265935698E-2); 926 nM in the test on RPS6KA6 (compound concentrations: 100 nM and 1000 nM (sheet 'Samples'), CATDS: 5.53882917247734E-2).
For the compound `CCn1c(-c2nonc2N)nc2cncc(Br)c21` [SB-738004], the potency estimated from few doses in the test on DYRK1A (setting [1]) is 717 nM; in the test on PRKCD (setting [1]), 649 nM; in the test with PRKCQ (setting [1]), 2390 nM.
Take `Cc1occc1-c1nc(N)c(OC[C@@H](N)Cc2c[nH]c3ccccc23)cc1-c1cc2c(C)n[nH]c2cn1` [GSK1660450B]: the potency estimated from few doses was 1790 nM with DYRK1A (setting [1]); 1110 nM in the test on MARK4 (setting [1]); 8.62 nM with PRKCD (setting [1]); 386 nM in the test on PRKD2 (setting [1]); 170 nM in the test with PRKD3 (setting [1]); 19.1 nM in the test on RPS6KA6 (setting [1]).
On to `Cl.Nc1nc(-c2ccc3c(c2)C(=Cc2cc(Br)c(O)c(Br)c2)C(=O)N3)cs1` [GW407323A], for which the potency estimated from few doses in the test with CDKL5 (compound concentrations: 100 nM and 1000 nM (sheet 'Samples'), CATDS: 9.5267986760985093E-2) is 73.7 nM; with DYRK1A (compound concentrations: 100 nM and 1000 nM (sheet 'Samples'), CATDS: 7.6450134498411204E-2), 110 nM; in the test on MARK4 (compound concentrations: 100 nM and 1000 nM (sheet 'Samples'), CATDS: 2.9036597376729201E-2), 1630 nM; in the test on MYLK3 (CATDS: 0.25523575381679198), 17.2 nM; with PRKD2 (compound concentrations: 100 nM and 1000 nM (sheet 'Samples'), CATDS: 3.4430997277348899E-2), 812 nM; in the test on PRKD3 (compound concentrations: 100 nM and 1000 nM (sheet 'Samples'), CATDS: 3.1520603000909302E-2), 1130 nM.
On to `O=C1N=C(NCCc2ccccc2Cl)S/C1=C\c1ccc2ncccc2c1` [RO4498484-000], for which the potency estimated from few doses in the test with CDKL5 (compound concentrations: 100 nM and 1000 nM (sheet 'Samples'), CATDS: 6.1493092563951302E-2) is 1600 nM; with DYRK1A (compound concentrations: 100 nM and 1000 nM (sheet 'Samples'), CATDS: 8.1161352179904903E-2), 673 nM.
`O=C1N=C(NCCc2cccs2)S/C1=C\c1ccc2ncccc2c1` [RO4508348-000]: the potency estimated from few doses in the test on DYRK1A (compound concentrations: 100 nM and 1000 nM (sheet 'Samples'), CATDS: 0.139481417923777) is 734 nM.
With `Cc1cc(NC(=O)c2cccc(NC(=O)/C=C/CN(C)C)c2)ccc1Nc1nccc(-c2cccnc2)n1` [JNK-IN-7], the potency estimated from few doses with CDKL5 (setting [1]) was 958 nM.
As to `CCC(CC)(CC)n1cnc2c(N)ncnc21` [SKF-97620], in the test on PTK2 (CATDS: 2.8719302746770599E-2), the potency estimated from few doses is 1140 nM.
As for `Cl.Cn1c(=O)c(Cc2ccccc2F)cc2cnc(NC3CCOCC3)nc21` [RO3305377-001], the potency estimated from few doses was 380 nM with CDK7 (CATDS: 3.4029245989281497E-2); 299 nM in the test with ERCC2 (CATDS: 3.95504986982557E-2); 361 nM with FER (CATDS: 3.5160978159500297E-2); 2170 nM in the test with PIP4K2C (CATDS: 1.61438790686462E-2); 613 nM with PLK4 (CATDS: 2.6104796567006299E-2); 980 nM in the test with PRKAA1. The potency estimated from few doses in the test with PRKAG1 (CATDS: 2.2977618233773301E-2) was 801 nM; in the test with PTK2B (CATDS: 3.3520584845693903E-2) it was 390 nM; with PTK2 (CATDS: 2.57578339913308E-2) it was 630 nM; with RPS6KA6 (compound concentrations: 100 nM and 1000 nM (sheet 'Samples'), CATDS: 2.9562664752210699E-2) it was 485 nM.
`O=C1N=C(NCCc2ccccc2F)S/C1=C\c1ccc2ncccc2c1` [RO4498483-000]: in the test on DYRK1A (compound concentrations: 100 nM and 1000 nM (sheet 'Samples'), CATDS: 8.8096211342070505E-2), the potency estimated from few doses was 883 nM.

The values above are taken from publication PMC11062922 (Nature Chemical Biology, 2023).
